# PREPL inhibitor – PREPL enzyme inhibitors, primary screen, biochemical, fluorescence polarization; Prolyl endopeptidase-like (Homo sapiens), Q4J6C6; recombinant PREPL, fluorescence polarization activity-based probe; inhibition, % at 5.96 µM; hit rate 0.68% among 320,000; AID 2751, 2010
# VLA-4 inh – inhibition in human VLA-4 binding assay, primary screen, VLA-4 allosteric modulator project, MLPCN library, flow cytometry, VLA-4 expressing cells. AID 2557, 2010. Integrin alpha-4 (Homo sapiens), P13612. ligand binding flow cytometry. inhibition, % (about 7 µM as worked out from the volumes in the protocol). hit rate 0.2% among 330,000; in the data active means inhibition above about 50%
# Pemphigus Ab inh – inhibitors of pemphigus antibody binding to DSG3, primary screen, biochemical, bead-based, flow cytometry, scFv-GFP. Desmoglein-3 (Homo sapiens), P32926. DSG3-coupled beads, scFv-anti-DSG3-GFP binding; hits give low values. binding (percent of control), % at 10 µM. hit rate 0.48% among 310,000. AID 588358, 2011;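 active means binding more than 3 SD below its plate's average and above zero; inconclusive means below that plate limit but binding exactly zero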;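 further: hits lower antibody fragment binding to DSG3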
# Target sequence (P32926 whole entry, looked up, the tested form may be a part): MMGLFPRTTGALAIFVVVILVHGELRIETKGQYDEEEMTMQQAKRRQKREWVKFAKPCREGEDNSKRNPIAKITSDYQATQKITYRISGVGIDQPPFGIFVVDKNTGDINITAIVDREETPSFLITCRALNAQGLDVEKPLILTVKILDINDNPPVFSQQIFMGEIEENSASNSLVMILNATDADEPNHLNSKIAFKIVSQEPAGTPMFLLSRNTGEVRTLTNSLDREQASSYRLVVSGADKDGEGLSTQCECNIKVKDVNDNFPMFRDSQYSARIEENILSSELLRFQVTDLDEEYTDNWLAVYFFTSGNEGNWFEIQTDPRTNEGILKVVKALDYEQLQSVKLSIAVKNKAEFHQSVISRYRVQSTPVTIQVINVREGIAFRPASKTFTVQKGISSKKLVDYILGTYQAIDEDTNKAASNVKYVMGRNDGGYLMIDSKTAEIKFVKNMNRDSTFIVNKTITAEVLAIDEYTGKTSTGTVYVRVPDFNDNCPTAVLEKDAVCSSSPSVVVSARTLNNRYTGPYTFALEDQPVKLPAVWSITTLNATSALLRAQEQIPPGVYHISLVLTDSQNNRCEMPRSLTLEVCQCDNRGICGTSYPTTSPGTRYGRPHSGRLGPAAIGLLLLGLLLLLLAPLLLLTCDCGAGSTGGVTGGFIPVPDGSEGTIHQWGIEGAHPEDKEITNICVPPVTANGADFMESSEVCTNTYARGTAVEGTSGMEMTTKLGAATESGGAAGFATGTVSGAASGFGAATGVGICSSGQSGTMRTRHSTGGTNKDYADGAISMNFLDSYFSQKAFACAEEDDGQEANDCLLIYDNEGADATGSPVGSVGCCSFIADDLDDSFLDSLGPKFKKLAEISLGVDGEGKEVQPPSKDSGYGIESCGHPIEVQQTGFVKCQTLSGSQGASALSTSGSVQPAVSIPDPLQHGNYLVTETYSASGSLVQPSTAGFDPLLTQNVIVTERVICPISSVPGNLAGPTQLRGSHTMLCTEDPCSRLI
# GRK2 inh – compounds blocking aptamer binding on GRK2 – biochemical, human GRK2, bead flow cytometry, HTS, primary screen. Beta-adrenergic receptor kinase 1 (Homo sapiens), P25098. FAM-aptamer displacement from GRK2. inhibition of aptamer binding, % at 10 µM. AID 488847, 2010. hit rate 0.59% among 330,000;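 active means inhibition of aptamer binding above 40%, roughly 3 SD of noise, on plates passing a quality check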;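 further: median bead fluorescence of bound FAM aptamer so fluorescent compounds give negative values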
# JMJD2C inh – inhibitors of GASC-1 histone demethylase, primary screen, biochemical, fluorescence, DELFIA europium; Lysine-specific demethylase 4C (Homo sapiens), Q9H3R0; GST-JMJD2C(1-420) H3K9me3 demethylation; inhibition, % at 2.35 µM; hit rate 0.069% among 330,000; AID 2099, 2009;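 active means more than half of a compound's replicate wells show inhibition beyond 50%, single wells judged on their own value; inconclusive means some, but no more than half, of replicates pass 50% inhibition; inactive means no replicate passes 50% inhibition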;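 further: signal counts dimethyl H3K9 product captured on neutravidin plate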
# VLA-4 allo CP – retest of VLA-4 allosteric modulators, confirmation, cell-based, cherry-picked plates, U937, HUTS-21 LIBS antibody. shares compounds with VLA-4 inh. U937 cells, HUTS-21 LIBS mAb binding, flow cytometry; LDV ligand present at threefold Kd. inhibition, % at 6.7 µM. hit rate 2% among 1,300; in the data active means inhibition above about 40%
# PREPL inh cf – human PREPL enzyme inhibitors, confirmation, biochemical, fluorescence polarization | recombinant PREPL, fluorescence polarization activity probe | hit rate 67% among 2,000 | shares compounds with PREPL inhibitor | inhibition, % at 5.96 µM
# Numbers stand for hits; 0 = inactive; ? = inconclusive; - = no result given. Compounds with a hit are over-represented: about 1.6% of the library has one in this group of screens. Unless noted, no stated cut-off is given here; in the data, active means inhibition above about 43%; inactive means the rest.
SMILES,PREPL inhibitor,VLA-4 inh,Pemphigus Ab inh,GRK2 inh,JMJD2C inh,PREPL inh cf,others
CC(=NCCN(C)C)c1c(O)n(Cc2ccccc2)c(=O)[nH]c1=O,0,0,-,0,0,-,
CN1CCN(c2ccc(F)cc2N)CC1,0,0,0,0,0,-,
COC(=O)C1=C(c2ccc(-c3ccccc3)c(F)c2)C[C@@H]2CC[C@H]1N2C(=O)N1CCc2cc(OC)c(OC)cc2C1,0,0,0,0,0,-,
Cc1ccc(C[n+]2c(-c3ccc(C)cc3)cc(-c3ccc(C)cc3)cc2-c2ccc(C)cc2)cc1,54.9,0,0,0,0,52.2,
COc1ccc(-c2nc3ccccc3c(=O)n2-c2ccc(OC)cc2)cc1,0,0,0,0,0,-,
CCN1C[C@]2(COC(=O)c3ccccc3N)CC[C@H](OC)C34[C@@H]5C[C@H]6[C@H](OC)[C@@H]5[C@](O)(C[C@@H]6OC)[C@@](O)([C@H]13)[C@@H](OC)[C@@H]42,53.1,0,0,0,0,46.3,
CCCCn1c(O)c(C(=O)/C=C/c2ccc3c(c2)OCO3)c(=O)[nH]c1=O,0,0,0,0,0,-,
O=C(c1ccc2c(c1)N(Cc1ccccc1)CCS2)N1CCC2(CC1)OCCO2,57.7,0,0,0,0,54.6,
C[n+]1c2ccccc2nc2ccc(NCCO)cc21,69.3,0,0,0,0,66.2,
Cc1[nH]c2ccc(OCc3ccccc3)cc2c1CCN,50.3,0,0,0,0,44.4,
COc1ccc(C(=O)NC(=S)N2C[C@H]3C[C@H](C2)c2cccc(=O)n2C3)cc1,0,0,0,0,0,-,
CCCC[C@@H](C)C[C@@H](C)C(=O)N(C)[C@@H](CC(C)C)C(=O)N[C@H](C(=O)N(C)[C@H](C(=O)N1C[C@@H](O)C[C@H]1C(=O)N1C(=O)C=C[C@@H]1C)C(C)C)C(C)OC(C)=O (stereo partly specified),49.8,0,0,0,-,48.4,
CCCCn1c(O)c(C(C)=NCCc2c[nH]c3ccccc23)c(=O)[nH]c1=O,44.4,0,-,0,0,0,
Cc1cc2ccccc2c(=O)n1CC(=O)NCC(=O)N1CCC2(CC1)OCCO2,0,0,0,0,0,-,
CCN(CC)c1ccc(CN2CC=C(c3ccc(F)cc3)CC2)cc1,45.8,0,0,0,0,0,
CCCC/C(C)=C/[C@@H](NP(=O)(c1ccccc1)c1ccccc1)c1ccccc1,0,0,0,0,0,-,
C=CCn1c(O)c(C(CC)=NCc2cc(OC)cc(OC)c2)c(=O)[nH]c1=O,0,0,0,0,0,-,
OCCNc1c2c(nc3ccccc13)CCCC2,0,0,0,0,0,-,
NC(N)=N/N=C/c1ccc(N(c2ccccc2)c2ccccc2)cc1,76.7,0,0,0,0,67.8,
Cc1ccsc1/C=C1\C(=O)NC(=S)N(C)C1=O,0,0,0,0,0,-,VLA-4 allo CP=0
COc1ccc2[nH]cc(CCN)c2c1,0,0,0,0,-,-,
CCN1CC2(COC(=O)c3ccccc3N)CCC(OC)C34C5CC6C(OC)CC(O)(C5C6OC)C(O)(C(OC)C23)C14 (stereo unspecified),45.0,0,-,0,0,45.1,
Cc1[nH]c2ccc(O)cc2c1CCN,0,0,0,0,-,-,
O=C(NCc1ccc(C(=O)N2CCC3(CC2)OCCO3)cc1)c1cccc(Br)c1,0,0,0,0,0,-,
COc1ccc(-c2cc(-c3ccccc3)[n+](C)c(-c3ccccc3)c2)cc1,0,0,0,0,0,-,
SMILES,PREPL inhibitor,VLA-4 inh,Pemphigus Ab inh,GRK2 inh,JMJD2C inh,PREPL inh cf,others
CCN1C[C@]2(COC)CC[C@H](O)[C@]34C1[C@](O)([C@@H](OC)[C@H]23)[C@@]1(O)C[C@H](OC)[C@H]2C[C@@H]4[C@@H]1[C@H]2OC,0,0,0,0,-,-,
CN1C(=O)/C(=C/c2ccc(Cl)s2)C(=O)NC1=S,0,0,0,0,0,-,
O=c1[nH]c(=O)n(CCc2ccccc2)c(O)c1C=NC1CC1,0,0,0,0,0,-,
CCCCn1c(O)c(C(CC)=NCc2ccc3c(c2)OCO3)c(=O)[nH]c1=O,48.7,0,0,0,?,49.1,
CN1Cc2cnnn2-c2ccccc2C1c1ccccc1 (stereo unspecified),-,-,0,-,-,-,
CNc1ccc2nc3ccccc3[n+](C)c2c1,97.8,0,0,0,0,84.5,
C=CCn1c(O)c(C(C)=NCCc2c[nH]c3ccccc23)c(=O)[nH]c1=O,49.0,0,0,-,0,47.8,
C=CCn1c(O)c(C(C)=NCCC(c2ccccc2)c2ccccc2)c(=O)[nH]c1=O,0,0,-,0,0,-,
COC(=O)c1cc(C(O)(C(=O)OC)C(F)(F)F)c(/N=C/N(C)C)s1 (stereo unspecified),0,0,0,0,0,-,
C[n+]1c(-c2ccccc2)cc(CCCCc2cc(-c3ccccc3)[n+](C)c(-c3ccccc3)c2)cc1-c1ccccc1,45.8,0,-,0,-,46.2,
Brc1ccc(-[n+]2c(-c3ccccc3)cc(-c3ccccc3)cc2-c2ccccc2)cc1,55.9,0,0,0,0,55.7,
[O-]c1ccccc1-[n+]1c(-c2ccccc2)cc(-c2ccccc2)cc1-c1ccccc1,44.8,0,0,0,?,54.0,
Cc1cc(=O)n(-c2ccccc2)n1-c1ccccc1,0,0,0,0,0,-,
COc1ccc2[nH]c(C)c(CCNCc3cn(C)c4ccccc34)c2c1,69.9,0,0,0,0,54.2,
CN1C[C@H](CNC(=O)OCc2ccccc2)C[C@@H]2c3cccc4c3c(cn4C)C[C@H]21,64.0,0,0,0,0,61.0,
O=C1/C(=C\c2ccc(Cl)c(Cl)c2)N2CCC1CC2,0,0,0,0,0,-,
COc1ccc2[nH]c3c(c2c1)CCN=C3C,81.8,0,0,0,-,0,
C=CCn1c(O)c(C(CC)=NCc2ccc3c(c2)OCO3)c(=O)[nH]c1=O,55.1,0,0,0,0,53.3,
CCCCn1c(O)c(C(C)=NC(Cc2c[nH]c3ccccc23)C(=O)OC)c(=O)[nH]c1=O (stereo unspecified),0,0,0,0,0,-,
COC(=O)[C@@H]1C[C@@]1(C)[C@@H](NP(=O)(c1ccccc1)c1ccccc1)c1ccccc1,48.0,0,0,0,0,55.8,
CN(C)c1nc(OCCNC(=O)COc2ccc(Cl)cc2Cl)nc(N2CCCCC2)n1,0,0,0,0,0,-,
Oc1ccccc1-[n+]1c(-c2ccccc2)cc(-c2ccccc2)cc1-c1ccccc1,0,0,0,0,0,-,
Cc1ccc(N)cc1N,53.5,0,0,0,0,0,
